Screening data (PubChem)
The list is not random: actives were taken first. Their share in the collection is about 0.36%.
AID504770: growth inhibitors of E. coli YBA685 in a screen for V. cholerae RctB (chromosome II replication) inhibitors; E. coli YBA685 rctB-dependent plasmid, OD600 growth, 3 h; stronger effect = lower value; z-score (no concentration beside the values); 130,000 compounds, 0.27% hits; in the data active = z-score below about -2, passing the limit was not always enough
CapD inh: inhibitors of Bacillus anthracis CapD enzyme; purified CapD enzyme, fluorescence intensity read-out; stronger effect = lower value; z-score (concentration not given with the values); 140,000 compounds, 0.23% hits; AID 492967; in the data active = z-score mostly below about -2.9, no sharp cut-off; inactive = mostly above about -1.9
Hits are given with their value; 0 = inactive; - = no result given.

SMILES | AID504770 | CapD inh
CC(C)(C)c1cc2cc(NC(=O)c3cc(Cl)nc(Cl)c3)ccc2[nH]1 | - | 0
COc1cccc(-c2cc(C(F)(F)F)nc(-n3cccn3)n2)c1 | 0 | -3.4
Cc1ccc(-n2c(N)c(C#N)c3nc4ccccc4nc32)c(C)c1 | 0 | 0
COc1cc(/C=C(\C#N)c2nn(-c3ccccc3)c(-n3cccc3)c2C#N)cc(OC)c1OC | - | 0
N=C1S/C(=C\c2ccc(-c3ccccc3F)o2)C(=O)N1c1nccs1 | - | 0
O=C(CSc1n[nH]c(-c2ccncc2)n1)c1ccc(Cl)cc1 | - | 0
CCN(/C=N/c1ncc(-c2ccc(Br)cc2)s1)CC | 0 | -
COc1ccc(OC)c(NC(=O)c2cc3ccc(OC)cc3oc2=Nc2ccc(C(=O)O)cc2)c1 | - | 0
COc1ccc2c(c1)CCc1c(C(=O)N3CCCCC3)noc1-2 | 0 | 0
COc1ccc(C(=O)CC2(O)C(=O)N(Cc3ccc(Cl)cc3)c3ccccc32)c(OC)c1 (centres undefined) | - | 0
COC(=O)Cn1cnc2sc(-c3ccccc3)cc2c1=O | 0 | 0
Cc1csc(N2C(=O)C=CC2=O)c1C(=O)c1ccccc1 | 0 | 0
CC1CN(c2nnc(-c3cccs3)c3ccccc23)CC(C)O1 (centres undefined) | -2.5 | -
CCN(CC)C(=O)c1sc2nc(C)nc(N3CCN(c4ccccn4)CC3)c2c1C | - | 0
NC(=O)N1C(=O)C=CC1=O | -8.5 | -
Cc1cc(C(=O)O)ccc1-n1c(C)ccc1C | 0 | 0
NC(=S)N1CCCC1 | 0 | -
Cc1ccc(OC(C)C(=O)NC(C)(C#N)C(C)C)cc1 (centres undefined) | 0 | -
S=C=NCCn1ccc2ccccc21 | -3.8 | -
CCN1/C(=C\C(=S)Nc2ccccc2)Sc2ccccc21 | 0 | -4.4
COc1cccc(C(=O)Nc2ccc(-c3ccc4nnc(C)n4n3)cc2)c1OC | 0 | -
O=C(/C=C/c1cccc(C(F)(F)F)c1)NCc1cn2ccccc2n1 | 0 | 0
O=C1c2ccccc2C(=O)N1Cc1cc(=O)n2ccsc2n1 | 0 | -
COc1ccc(CNc2ccccc2C(=O)O)cc1OC | 0 | 0
O=C(Cc1ncn[nH]1)NCCc1ccccc1 | 0 | -5.8
SMILES | AID504770 | CapD inh
Cc1cc2c(n1-c1ccc(C(=O)O)cc1)CCCC2 | 0 | -7.5
CC(=O)N1C(=O)c2ccc([N+](=O)[O-])cc2C1=O | - | 0
CC(=O)c1ccc(N2CCN(C(=O)OCc3ccccc3OC(F)(F)F)CC2)cc1 | - | 0
CC1CN(c2nc(-c3cccs3)cc(C(F)(F)F)c2C#N)CC(C)O1 (centres undefined) | 0 | 0
O=C(NN1S(=O)(=O)c2ccccc2S1(=O)=O)c1ccc(OCc2ccc(F)cc2)cc1 | - | 0
O=C(Nc1nc2ccc(Oc3ccccc3)cc2s1)c1ccco1 | 0 | -
Cc1cc(N2CCN(c3ccccn3)CC2)n2ncnc2n1 | 0 | 0
Cn1cc(NC(=O)NCc2ccccn2)c2ccccc2c1=O | -2 | 0
O=[N+]([O-])/C=C/c1c(F)cccc1Cl | - | 0
COc1ccc(S(=O)(=O)n2c(SCC(=O)c3ccc(Cl)cc3)nc3ccccc32)cc1 | - | 0
CC(C)(C)c1ccccc1N1C(=O)C=CC1=O | 0 | 0
N#Cc1ccccc1N1C(=O)C=CC1=O | -3.5 | 0
CC(C)c1ccc(-c2nnn(Cc3cc(=O)n4ccsc4n3)n2)cc1 | -2.2 | -
O=S(=O)(NCCc1csc(-c2ccccc2)n1)c1ccccc1 | 0 | -
CC1(C)C(C(=O)O)N2C(=O)CC2S1(=O)=O (centres undefined) | -2.4 | 0
Cc1cc(N2CCc3ccccc32)n2ncnc2n1 | 0 | -4.7
CC(=O)Nc1nonc1N1CCCC1=O | 0 | 0
O=C(CC(C(=O)O)N(Cc1ccccc1)Cc1ccccc1)c1ccc(Cl)cc1 (centres undefined) | -2.9 | 0
CCn1cc(-c2cc(C(=O)O)on2)cn1 | 0 | -
CN1C(=O)/C(=C\c2ccccc2)Sc2ccc(C(=O)NCc3cccs3)cc21 | 0 | -6.91
COc1ccc(N(C(C)=O)S(=O)(=O)c2ccc(F)cc2)cc1 | 0 | -7.3
CC(C)NC(=S)N/N=C/c1ccco1 | 0 | -4
CN(C)CCN(C(=O)c1ccco1)c1nc2cc3c(cc2s1)OCO3 | 0 | 0
N=C1/C(=C\c2ccc(-c3cccc(C(=O)O)c3)o2)C(=O)N=C2SC(N3CCCCC3)=NN12 | 0 | -3.8
COc1cccc(-n2c(N)cc(=O)n(Cc3ccccc3)c2=O)c1 | 0 | 0
SMILES | AID504770 | CapD inh
CC(=O)N(C(C)=O)c1nc(-c2ccccc2)cn1/N=C/c1ccccc1 | - | -7.1
Cc1ccc(-c2nc(N)s[n+]2-c2ccccc2)cc1 | -2.4 | 0
Cc1ccc(C(=O)O)o1 | 0 | 0
N#CCC(=O)c1ccccc1 | 0 | 0
CN(C)C(=O)CCCc1nc(-c2ccc(Cl)cc2)no1 | -2.4 | 0
CN1CCN(Cc2ccc(O)c3ncccc23)CC1 | 0 | -4.8
Cc1c(C)c(C)c(CSC2=[N+](Cc3ccccc3)CCN2)c(C)c1C | - | 0
Cc1ccc2scc(N3CCOCC3)c(=O)c2c1 | 0 | -4.2
Oc1ccc(CN2CCOCC2)c2cccnc12 | 0 | 0
O=c1c(N2CCC3(CC2)OCCO3)csc2ccccc12 | 0 | 0
O=C(O)Cc1ccccc1C(=O)N1CCN(C(=O)Cc2ccc(Br)cc2)CC1 | - | 0
CC1=C(C(=O)OC2CCCCCC2)C(c2cccc(OCc3ccccc3)c2)NC(=O)N1 (centres undefined) | - | 0
CCCCC1(C)OC(=O)C(=Cc2ccc(OCC)c(OC)c2)C(=O)O1 (centres undefined) | 0 | 0
N#C/C(=N\Nc1cc(C(F)(F)F)cc(C(F)(F)F)c1)C(=O)c1ccco1 | - | 0
CN(C)CCN(C(=O)Cc1ccccc1)c1nc2cc3c(cc2s1)OCCO3 | -2.3 | 0
Cc1ccccc1N1C(=O)C=CC1=O | 0 | -
NC(=O)CSc1sc(=S)sc1SCC(N)=O | 0 | 0
O=C(O)COc1ccccc1/C=C1/SC(=S)N(c2cccnc2)C1=O | 0 | -4
CC(=O)c1cccc(NC(=O)C2CC2c2ccccc2)c1 (centres undefined) | - | 0
O=C(Nc1ccc(F)cc1F)Nc1ccccc1C(=O)N1CCC(c2c[nH]c3ccccc23)CC1 | - | 0
CCOC(=O)c1c(CBr)n(C)c2ccc(OS(=O)(=O)c3ccc(C)cc3)cc12 | - | 0
CC1CCCCC1NC(=O)COC(=O)c1ccc(Cl)c(S(N)(=O)=O)c1 (centres undefined) | -3 | -
CC1=NN(c2cccc(S(N)(=O)=O)c2)C(=O)C1 | - | 0
S=C(N/N=C\c1ccco1)Nc1ccccc1 | 0 | 0
Cc1cccc(/C=C2\Sc3ccc(C(=O)NCCC(C)C)cc3N(C)C2=O)c1 | 0 | 0
SMILES | AID504770 | CapD inh
N#CC(c1ccccn1)c1nc(=O)c2ccccc2s1 (centres undefined) | 0 | 0
CC(=O)NCc1ccccc1 | 0 | -
CCN(CCC#N)c1ccc(CNCC2CN(Cc3ccccc3)CCO2)c(C)c1 (centres undefined) | 0 | -
O=C(O)COc1ccccc1/C=C1/SC(=S)N(NC(=O)c2ccco2)C1=O | 0 | -
Cc1nc(C(=O)N/N=C/c2ccc(Oc3ccccc3)cc2)cs1 | - | 0
Cn1cc(Br)c(N2C(=O)C=CC2=O)n1 | -4.2 | 0
Nc1nc(SCC(=O)c2ccc(Cl)cc2)n[nH]1 | -2.6 | 0
Cc1ccc(NC(=O)NC(C)c2c(-n3cccc3)sc(C)c2C)cc1 (centres undefined) | 0 | 0
CNC(=O)c1cn(-c2ccccc2)c(=O)c2ccccc12 | 0 | 0
Nc1c(S(=O)(=O)c2ccc(Cl)cc2)cnc2cc(-c3ccccc3)nn12 | - | 0
O=[n+]1c(CO)c(CO)n([O-])c2ccccc21 | -8.7 | 0
Cc1cc2c(n1-c1ccc(C(=O)N3CCN(c4ccccc4)CC3)cc1)CCCCC2 | 0 | 0
